Test results: PubChem BioAssay (NCATS)
Results filed as inconclusive are left out. Active and inactive are the calls of the source. The call rests on the fitted dose curve; in most records, active means well fitted curve in the direction sought with a large enough effect; inconclusive means small, poorly fitted or top-dose-only effect, or another doubt; inactive means no such curve, though single readings can be large; an effect the other way counts as inactive or inconclusive.

Experiments:
[1] = molecular target: Phospholipid hydroperoxide glutathione peroxidase GPX4 (Homo sapiens) (UniProt P36969); experiment: Primary qHTS Assay for Inhibitors of Recombinant Selenoprotein Glutathione Peroxidase 4 (GPX4) (AID 1845192); further: nearly all actives have a fitted effect of over 65% in size
Sequence of Phospholipid hydroperoxide glutathione peroxidase GPX4 (Homo sapiens) (P36969 whole entry, looked up): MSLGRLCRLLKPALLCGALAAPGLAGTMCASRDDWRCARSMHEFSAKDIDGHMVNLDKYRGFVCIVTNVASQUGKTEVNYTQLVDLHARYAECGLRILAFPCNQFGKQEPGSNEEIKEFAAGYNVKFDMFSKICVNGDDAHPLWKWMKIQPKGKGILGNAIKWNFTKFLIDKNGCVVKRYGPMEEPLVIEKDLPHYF
Method in brief: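 qHTS, GR-coupled: GPX4 200 nM + cpd 30 min RT → GSH 1 mM, NADPH 0.5 mM, GR 100 nM → CHP 0.5 mM start; fluor 340/450 at t0 and t15 min; no-enzyme wells as control.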

[2] = Quantitative High-Throughput drug screen in 47 multiple myeloma cell lines against the NCATS MIPE library collection: FR4_PLB cell viability assay (AID 1918924; further: nearly all actives have a fitted effect of over 35% in size; further: potency means the concentration at half of the fitted maximal effect)
Method in brief: (§1)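 qHTS of the MIPE 4.0 collection: 500 myeloma cells/well, 48 h drug exposure at 37C in 5% CO2, then CellTiter-Glo for 5 min at room temperature before luminescence reading.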

[3] = Quantitative High-Throughput drug screen in 47 multiple myeloma cell lines against the NCATS MIPE library collection: Delta47_JCRB cell viability assay (AID 1918925; further: nearly all actives have a fitted effect of over 45% in size; further: potency means the concentration at half of the fitted maximal effect)
Method in brief: as §1

[4] = Quantitative High-Throughput drug screen in 47 multiple myeloma cell lines against the NCATS MIPE library collection: EJM_DSMZ cell viability assay (AID 1918926; further: nearly all actives have a fitted effect of over 30% in size; further: potency means the concentration at half of the fitted maximal effect)
Method in brief: as §1

[5] = Quantitative High-Throughput drug screen in 47 multiple myeloma cell lines against the NCATS MIPE library collection: AMO1_DSMZ cell viability assay (AID 1918927; further: nearly all actives have a fitted effect of over 30% in size; further: potency means the concentration at half of the fitted maximal effect)
Method in brief: as §1

[6] = Quantitative High-Throughput drug screen in 47 multiple myeloma cell lines against the NCATS MIPE library collection: ARD_JJKsccE7 cell viability assay (AID 1918929; further: potency means the concentration at half of the fitted maximal effect)
Method in brief: as §1

[7] = Quantitative High-Throughput drug screen in 47 multiple myeloma cell lines against the NCATS MIPE library collection: Karpas620_DSMZ cell viability assay (AID 1918959); further: nearly all actives have a fitted effect of over 30% in size; further: potency means the concentration at half of the fitted maximal effect
Method in brief: as §1

[8] = molecular target: Luciferin 4-monooxygenase (Photinus pyralis) (UniProt P08659); experiment: Primary firefly luciferase (FLuc) qHTS assay for identification of artifact compounds. (AID 1845220); further: nearly all actives have a fitted effect of over 60% in size
Method in brief: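 Reaction readout was CCD-imaged luminescence, taken 5 min after adding 10 nM purified firefly enzyme to compound-treated wells holding 10 uM luciferin and ATP in pH 7.6 buffer.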

[9] = test system: Nanoluciferase (engineered Oplophorus gracilirostris luciferase); experiment: Primary Nanoluciferase (NLuc) qHTS assay for identification of artifact compounds. (AID 1845222); further: potency means the concentration at half of the fitted maximal effect
Method in brief: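 Concentration-response data were obtained by luminescence after 5 min with Nano-Glo substrate at 1:100. The enzyme was diluted S16 NLuc-expressing cell medium, preincubated with compound for 15 min at RT. Curves were fitted with a 4-parameter Hill model.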

[10] = Primary redox qHTS assay for identification of artifact compounds. (AID 1845223)
Method in brief: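 Redox-cycling detection via DTT (250 uM final) oxidation coupled to Amplex Red (25 uM)/HRP (250 mU/mL) in HBSS. 15 min preincubation plus 30 min after DTT, room temperature. Ex/Em 525/598 nm; 4-parameter Hill fit against DMSO and 10 uM DA3003.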

[11] = Quantitative High-Throughput drug screen in 47 multiple myeloma cell lines against the NCATS MIPE library collection: ARP1_JJKsccF8 cell viability assay (AID 1918928; further: nearly all actives have a fitted effect of over 40% in size; further: potency means the concentration at half of the fitted maximal effect)
Method in brief: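 Cell viability inhibition in this qHTS is measured via ATP content (CellTiter-Glo) after 48 h drug exposure at 37 °C. Wells hold 500 cells; DMSO-treated wells define 100% and medium-only wells 0%.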

[12] = Primary fluorescence-based thiol-reactive (MSTI) qHTS assay for identification of artifact compounds. (AID 1845221); further: nearly all actives have a fitted effect of over 65% in size; further: potency means the concentration at half of the fitted maximal effect
Method in brief: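 qHTS titration of compound; 4 uM MSTI, PBS pH 7.4, 2% DMSO; 1 h RT, dark; fluorescence 525/598 nm; normalized to Acetyl-MSTI and MSTI; 4-parameter Hill fit.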

Measured: Potency

N#CC(c1ccnc(NCCc2cccnc2)n1)c1nc2ccccc2s1 (stereo not given)
active: [2] 20.9 µM | [3] 11.8 µM | [4] 18.7 µM | [5] 6.62 µM | [6] 6.62 µM | [7] 9.35 µM
inactive: [1]

O=C(O)c1ccc(O)c2ncc(N3CCOCC3)cc12
inactive: [1] | [2] | [4]
active: [5] 20.9 µM | [7] 18.7 µM

CN(C)c1ccc(-c2nc3ncc(Cl)c(N4CCN(CC(=O)Nc5nccs5)CC4)c3[nH]2)cc1
active: [2] 2.09 µM | [4] 5.9 µM
inactive: [8] | [9] | [10]

CNC1[C@H](O)C(O[C@@H]2C(O)C(O[C@H]3O[C@H]([C@@H](C)NC)CC[C@H]3N)[C@@H](N)C[C@H]2N)OC[C@]1(C)O (stereo not given in full)
inactive: [2] | [3] | [4] | [5] | [11] | [6] | [7]

O=C(NCCCCN1CCOCC1)c1cc2ccccc2o1
inactive: [1] | [2] | [4] | [6] | [7]

CCCCOCCOc1nc(-c2ccc(C(=O)O)c(F)c2)sc1C
inactive: [1] | [2] | [3] | [4] | [5] | [7]

O=S(=O)(O)c1ccc2cc(N=Nc3cc(S(=O)(=O)O)c4cccnc4c3O)ccc2c1
active: [12] 0.15 µM | [4] 16.6 µM | [11] 2.35 µM
inactive: [10] | [5] | [6] | [7]

O=C(O)C1=CC(O)C(O)[C@H](O)C1 (stereo not given in full)
inactive: [1] | [2] | [3] | [4] | [5] | [6] | [7]

CCCCn1c(=O)n(Cc2ccccc2F)c(=O)c2[nH]c(Cc3ccc(NC(C)=O)cc3)nc21
inactive: [1] | [12] | [10] | [3] | [6] | [7]
active: [9] 13.5 µM

CC1CNc2c(cccc2S(=O)(=O)N[C@@H](CCCN=C(N)N)C(=O)N2CC[C@@H](C)C[C@@H]2C(=O)O)C1 (stereo not given in full)
inactive: [1] | [4] | [6]
active: [7] 23.5 µM

Cc1ccc(C2=Nc3ccc(Cl)cc3OC2)cc1
active: [2] 4.69 µM | [5] 1.18 µM
inactive: [1] | [4] | [7]

COc1cc2nccc(Oc3ccc(NC(=O)Nc4ccc(F)cc4F)c(F)c3)c2cc1OC
inactive: [1] | [2] | [5] | [11] | [6] | [7]

COc1cc(CNC(=O)CCCCC=CC(C)C)ccc1O
inactive: [2] | [3] | [5] | [11] | [6] | [7]
active: [4] 10.5 µM

O=C(O)CCNc1cc(N2CCc3ccccc3CC2)nc(-c2ccccn2)n1
inactive: [1] | [12] | [9] | [10] | [2] | [3] | [6]

CN1c2ccccc2C(=O)N2CCc3c([nH]c4ccccc34)C21 (stereo not given)
inactive: [8] | [12] | [9] | [10] | [2] | [4] | [5] | [6] | [7]
active: [3] 26.4 µM

CC[C@@H]([C@H](C)O)n1ncn(-c2ccc(N3CCN(c4ccc(OCC5CO[C@@](Cn6cncn6)(c6ccc(F)cc6F)C5)cc4)CC3)cc2)c1=O (stereo not given in full)
active: [5] 7.43 µM | [7] 5.9 µM
inactive: [1]

C[C@@]1(C(=O)Nc2ccc(F)nc2)CCCN1c1nc(Nc2cc(C3CC3)[nH]n2)c2cccn2n1
active: [2] 0.166 µM | [3] 0.0166 µM | [5] 0.0935 µM | [6] 0.001 µM
inactive: [8] | [9] | [10]
